From PubChem BioAssay AID1860 (The Scripps Research Institute Molecular Screening Center, 2009) come the findings set out here.

The other results are listed elsewhere or left out. A number with no mark means an inactive call. Active and inactive are the calls of the source. No stated cut-off is given here; in the data, active means inhibition above about 8%; inactive means the rest.

The test system of this assay is VIM-2 metallo-beta-lactamase [Pseudomonas aeruginosa]. As to the kind of experiment: P. aeruginosa VIM-2 enzyme inhibition – biochemical, epi-absorbance, HTS, confirmation (AID 1860).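 Further: 0% = enzyme with vehicle and 100% = no enzyme.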 The conditions noted are these: purified VIM-2 enzyme, nitrocefin absorbance; at 5.6 µM; active compounds read high.
Turning to `NS(=O)(=O)c1ccc(NC(=O)COC(=O)c2c3c(nc4ccccc24)/C(=C\c2ccc4c(c2)OCO4)CCC3)cc1`, the inhibition (as a rule, the relative decrease from the control value, in per cent) was -1.18%.

Turning to `COc1cc(/C=C2/SC(=S)N(Cc3ccccc3)C2=O)cc(OC)c1O`, the inhibition is 13.7% (active).

In the case of `c1ccc(-c2nccc(-c3ccc(-n4cnc5ccccc54)cc3)n2)nc1`, the inhibition was 71.7% (active).

Turning to `Nc1c(C(=O)c2cccs2)sc2nsc(SCCN3CCCCC3)c12`, the inhibition is 31.7% (active).

Regarding `NC(=O)c1ccc(NC(=O)COC(=O)c2c3c(nc4ccccc24)/C(=C\c2ccc4c(c2)OCO4)CCC3)cc1`, the inhibition was -0.41%.

In the case of `Oc1ccc2ccc3cccc[n+]3c2c1`, the inhibition is 30.2% (active).

For the compound `CN1C(=O)c2cccc3c(N)ccc(c23)C1=O`, the inhibition was 48.4% (active).

On to `C/C(=N\Nc1ccc(S(N)(=O)=O)cc1[N+](=O)[O-])c1cccs1`, for which the inhibition is 17.3% (active).

On to `Cc1cc2nc3c(=O)n(Cc4ccccc4)c(=O)[nH]c3nc2cc1N`, for which the inhibition was 16.6% (active).

As for `CCC(=C/c1sc2ccc3ccccc3c2[n+]1C)/C=C1\Sc2ccc3ccccc3c2N1C`, the inhibition is 12% (active).

With `Cc1nn(C)cc1N1C(=O)c2cccc3c(N)ccc(c23)C1=O`, the inhibition was 35.2% (active).
